# Source: PubChem BioAssay (Center for Chemical Genomics, University of Michigan)
# Many of the other results were omitted from the sample, so hits are more common in it than they were.
# Dicer inh – inhibitors of Dicer pre-microRNA processing, primary screen, biochemical, cat-ELCCA, chemiluminescence; AID 1347074, 2019; hit rate 6% among 47,000; z-score at 25 µM; Endoribonuclease Dicer (Homo sapiens), Q9UPY3; cat-ELCCA pre-miR-21 Dicer processing; active compounds read high; in the data active means z-score above about 3, passing the limit was not always enough;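 further: plate controls were vehicle for no effect and no enzyme for full effect; higher signal means more uncleaved substrate so more Dicer inhibition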
# Active calls of the source: *.
SMILES,Dicer inh
O=C1Nc2ccccc2/C1=C/c1cn[nH]c1-c1cccs1,1.4
Cc1ccc(NC(=O)NN2CC(=O)N(c3ccc(Cl)cc3)CC2=O)cc1,1.7
CCCCOC(=O)C1=C(C)NC2=C(C(=O)CCC2)C1c1cccnc1 (stereo not given),0.06
COc1ccc(-c2nnc3c4ccccc4c(C)nn23)cc1S(=O)(=O)NC1CCCCC1,2.5
O=C(Nc1ccc(Cl)cc1)Nc1nnc(-c2ccccc2Br)s1,1.5
COc1ccccc1C1C(C(=O)OC(C)C)=C(C)Nc2nnnn21 (stereo not given),3.2*
CC(C)(C)c1ccc(NC(=O)Oc2ccccc2N2CCCCC2)cc1,2
CSC(=NC(=O)c1c(Cl)cccc1Cl)N1CCCC(C)C1 (stereo not given),-0.22
Cc1[nH]nc(-c2cccs2)c1C(=O)NN,5
Cc1ccc(-c2nc3ccc(N)cc3[nH]2)cc1,3.1*
O=C(Nc1ccc(-n2nc(C(F)(F)F)cc2C(F)(F)F)cc1)Nc1ccc(F)cc1F,-0.72
Cc1nc(-c2ccc(S(=O)(=O)NCc3nc(-c4ccc(C(F)(F)F)cc4)no3)s2)cs1,-0.5
CN(C)CCNC(=O)c1ccccn1,-0.69
O=C(CSc1nnc2sc3ccccc3n12)N1CCN(c2ccccc2)CC1,3.7*
CCCCOc1ccc(-c2nnc(N)s2)cc1,2.7
COC(=O)CN1C(=O)Nc2ccc(Br)cc2C1c1ccccc1 (stereo not given),1.3
O=C(O)CSCC(=O)N1CCN(c2nc(-c3ccccc3)ns2)CC1,1.2
CCOC(=O)/C(N=Nc1ccc(C)cc1C)=C(\C)O,2.3
Clc1ccc(OCc2nc3c4c5c(sc4ncn3n2)CCCC5)cc1,1.2
CCN(CC)CCn1c(NCc2ccc(N(C)C)cc2)nc2ccccc21,4.4*
Cc1nn(-c2ccccc2)c2c1C(=O)C(Br)C(c1ccccc1)C2 (stereo not given),-1.4
CCOC(=O)c1cnn(C(N)=S)c1N,-0.37
CCN(c1cccc2ccccc12)S(=O)(=O)c1ccc2c(c1)OCC2,-1.3
O=C(Nc1cccc(Cl)c1)N1CCN(c2nsc3ccccc23)CC1,-0.99
Cn1c(CSCc2nc(-c3ccccc3)cs2)nnc1SCC(=O)c1ccccc1,-1.8
SMILES,Dicer inh
NC(=O)c1nn2c(c1Cl)NC(c1ccc(Cl)cc1)CC2C(F)(F)F (stereo not given),3.5*
C=CCSc1nnnn1-c1ccc(OC(=O)C=C(C)C)cc1,-0.89
C=CCn1c(NCc2ccccc2OC)nc2ccccc21,-0.63
O=C(C1Sc2nnc(-c3ccccc3)n2NC1c1ccccc1)N1CCCC1 (stereo not given),-0.08
CC1=C(C)CC2C(=O)N(c3ccc(Oc4ccc(Cl)cc4)cc3)C(=O)C2C1 (stereo not given),3.3*
Cc1cc(Cl)cc(C)c1OCCn1ccnc1,1.2
Cc1cc(C)c(C(=O)CC2(O)C(=O)Nc3ccc(Cl)cc32)c(C)c1 (stereo not given),4.6*
COc1cccc(-c2nc(-c3ccc(C)cc3)no2)c1OC,0.49
O=C(O)c1ccc(-c2cc(C(F)(F)F)ccc2Cl)o1,-0.26
O=C(Cn1c(=O)sc2ccccc21)Nc1nnc(SCC(=O)N2CCOCC2)s1,-0.2
O=S(=O)(Nc1ccc2oc(-c3ccccc3F)nc2c1)c1ccccc1,-0.51
Cc1cc(NC(=O)CC2NCCN(Cc3ccccc3)C2=O)no1 (stereo not given),-0.61
Cc1cccc(-c2nc(NCc3cccnc3)c3ccccc3n2)c1,-0.19
COC(=O)C(C)N(C#N)c1nc(C)cc(C)n1 (stereo not given),6*
CCOC(=O)c1sc(NC(=O)COC(=O)CN2C(=O)C(=O)c3ccccc32)nc1C,-0.61
COc1cccc(-c2nc(-c3ccc(Cl)cc3)no2)c1,3*
Cc1ccc(-c2nc(NC(=O)c3ccccc3)sc2C)cc1Cl,0.94
COCCNC(=O)c1nn2c(c1Cl)NC(c1ccc(Br)cc1)CC2C(F)(F)F (stereo not given),2.7
CCOC(=O)[C@H](CCCN=C(N)N)NC(=O)c1ccccc1,4.8*
COc1ccc(OC)c(NC(=O)CCC(=O)O)c1,5*
Cc1ccc2cc(-c3noc(C(C)C)n3)c(=O)[nH]c2c1,-1.6
CCOC(=O)c1sc2c(c1O)c(=O)n(-c1ccccc1)c(=S)n2-c1ccccc1,-0.09
COc1ccc(C2CC(=O)C3=C(C2)Nc2ccccc2NC3c2ccc(Cl)cc2)cc1 (stereo not given),2
O=C(CSc1nnc2ccccn12)c1ccc2c(c1)OCO2,-0.46
COc1ccc(C2C3CCc4ccccc4C3=NN2C(=O)CSc2nnc(-c3ccncc3)o2)cc1 (stereo not given),0.3
SMILES,Dicer inh
Cc1ccc(/C(O)=C2/C(=O)C(=O)N(CC(C)O)C2c2cccnc2)cc1 (stereo not given),-0.37
CCCCN1C(=O)C2(/C(=C(/O)c3ccc(OC)cc3)C(=O)C(=O)N2CCOC)c2ccccc21 (stereo not given),3.7*
Cc1sc2c(c1C)C(=O)/C(=C\Nc1cccnc1)S(=O)(=O)N2C,-0.68
CN1CCN(CN2C(=O)C3(OCCO3)c3ccccc32)CC1,-0.52
COc1ccc(C2c3c(oc4ccccc4c3=O)C(=O)N2c2nncs2)cc1OC (stereo not given),-0.76
O=c1oc(-c2ccc(Br)cc2)nc2sc3c(c12)CCC3,-0.23
CC(C)NC(=O)O/N=C/c1csc([N+](=O)[O-])c1,0.58
CC1(C)Cc2c(sc3ncn4nc(-c5ccncc5)nc4c23)CO1,3.1*
CC1(C)CC(=O)C2=C(C1)c1c(ccc3ncccc13)NC2c1ccc2c(c1)OCO2 (stereo not given),0.63
CCCN1C(=O)C2(/C(=C(/O)c3ccccc3)C(=O)C(=O)N2CCN2CCOCC2)c2ccccc21 (stereo not given),4.7*
Cc1ccc(C)n1-c1sc2c(c1C(=O)NNC(=O)C(C)(C)C)CCCC2,-0.68
O=C(Nc1cnn(Cc2ccc(F)cc2)c1)c1cc2n(n1)C(C(F)(F)F)CC(c1ccco1)N2 (stereo not given),0.33
CCOC(=O)C1=C(C)NC2=C(C(=O)CC(C)(C)C2)C1c1ccc(CC)cc1 (stereo not given),1.6
COc1ccc(C2CC(=O)C3=C(C2)Nc2ccccc2NC3c2ccc(F)c(F)c2)cc1 (stereo not given),2.7
CCn1c2ccccc2c2cc(CN3CCC(N4CCCCC4)CC3)ccc21,-0.94
CS(=N)(=O)c1ccc(Oc2ccc([N+](=O)[O-])cn2)cc1 (stereo not given),-1
COc1ccc(Nc2nc(NC(=O)Nc3ccc(Cl)cc3)n[nH]2)cc1,10*
COc1ccc(C2=NN3C(C2)c2cc(Br)ccc2OC3c2ccncc2)cc1 (stereo not given),8.2*
Cc1nc(C(F)(F)F)ccc1C(=O)O,0.22
COC(=O)c1cc(=O)n(-c2cc(C(F)(F)F)cc(C(F)(F)F)c2)[nH]1,0.48
O=C1CC(c2ccccc2)CC2=C1C(c1cccc(O)c1)Nc1ccccc1N2 (stereo not given),0.93
CC(C)(C)c1ccc2c(c1)CN(c1ccc(C(=O)O)cc1)CO2,3.9*
COc1ccc(N)c2nc(C)c(C)nc12,-3.6
CCOC(=O)CSC(=Nc1ccccc1)C(C#N)c1nc2ccccc2[nH]1 (stereo not given),-1.5
CNc1ncnc(Oc2ccc(Cl)cc2)c1[N+](=O)[O-],-0.48
SMILES,Dicer inh
CC1(C)Cc2nc3sc4c(NCCc5ccccc5)ncnc4c3cc2CO1,2.4
CC(=O)Oc1ccc(C2Nc3ccc4ccccc4c3C3C=CCC32)c(OC(C)=O)c1 (stereo not given),1.4
Cc1ccc(NC(=O)NN(C)C)cc1NC(=O)NN(C)C,0.97
Cc1ccc(C(=O)c2cc(Cl)cc(Cl)c2)c(C)c1,-3.2
CC(NC(=O)c1nn2c(c1Cl)NC(c1ccccc1)CC2C(F)(F)F)c1ccccc1 (stereo not given),-0.69
CC(=O)COc1nc2c(c(-c3ccc(Cl)cc3)c1C#N)CCc1ccccc1-2,3.2*
COc1cc(NC(=O)C(c2ccccc2)C2CCCC2)cc(C(F)(F)F)c1 (stereo not given),-0.75
Cc1cc(N)n2ncc(-c3ccccc3)c2n1,0.44
CC(=O)C(Sc1nnnn1-c1ccccc1)C(C)=O,-0.44
